Screening results deposited in PubChem BioAssay by National Center for Advancing Translational Sciences (NCATS).
This is a sample that favours compounds with a hit; in the whole collection about 11% have one here.
JMJD2A Tudor inh: JMJD2A Tudor domain (human) inhibition; O75164; AlphaScreen JMJD2A-Tudor / H3K4me3 peptide binding; Potency, µM (titrated, usually from 114 µM), for the others: top-dose activity change, negative = inhibition, most hits filed as inhibitors; actives 4.4% (n = 390,000); AID 504339; further: on the % scale 0 is the no-effect control and ±100 the full control effect; nearly all actives have a fitted effect of over 50% in size
PLK1 PBD inh: inhibitors of human PLK1 polo-box domain binding; P53350; Plk1 PBD binding of FITC phosphopeptide, fluorescence polarization; Potency, µM, for the others: max response, negative = inhibition, most hits filed as inhibitors; actives 2.8% (n = 360,000); AID 720504; further: series mostly up to about 57 µM; on the % scale 0 is the no-effect control and ±100 the full control effect; nearly all actives have a fitted effect of over 65% in size
VDR inhibitor: vitamin D3 receptor (human) inhibition; actives 0.93% (n = 400,000); Potency, µM, without a hit: max response, negative = inhibition, actives largely listed as inhibitors; AID 504847; VDR-SRC2-3 peptide fluorescence polarization, 2 h; P11473; further: on the % scale 0 is the no-effect control and ±100 the full control effect
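FP read-out; VDR + SRC2-3 coactivator peptide; 23 nl compound by pintool; 2 h RT incubation; reagents held at 4 deg C, protected from light.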
HP1b chromo inh: blocks HP1-beta chromodomain binding to methylated histone tails. P83916. Potency, µM (titrated, usually from 114 µM), without a hit: at the highest dose activity change, negative = inhibition, usual class: inhibitors. AlphaScreen HP1-beta / biotin-H3K9me3 peptide binding. actives 0.56% (n = 390,000); further: nearly all actives have a fitted effect of over 70% in size
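AlphaScreen: HP1-beta (50 nM) preformed 30 min with biotin-H3(1-18)K9me3 peptide (50 nM) in PBS pH 7.4, 0.01% Tween-20. Compound added for 30 min at RT, then streptavidin donor/nickel chelate acceptor beads (10 ug/mL) for 30 min.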
BAZ2B block: blocks human BAZ2B. AID 504333. Potency, µM (series often up to 114 µM), for the others: at the highest dose activity change, negative = inhibition, actives largely listed as inhibitors. AlphaScreen BAZ2B-H3K14Ac peptide displacement. actives 4.4% (n = 360,000); further: on the % scale 0 is the no-effect control and ±100 the full control effect; nearly all actives have a fitted effect of over 60% in size
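BAZ2B (50 nM) with biotin-H3(5-23)K14Ac peptide (50 nM) in PBS pH 7.4, 0.01% Tween-20, preformed 30 min, then compound 30 min at room temperature; top concentration 110uM. AlphaScreen streptavidin donor/nickel chelate acceptor beads (10 ug/mL final), 20 min dark, signal read.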
G9a block: blocks human histone lysine methyltransferase G9a. Q96KQ7. Potency, µM (titrated, usually from 102 µM), for inactives: at the top dose activity, negative = inhibition, hits mostly inhibitors. AID 504332. actives 8.8% (n = 350,000). G9a H3K9 monomethylation, AlphaScreen, 2 h; further: on the % scale 0 is the no-effect control and ±100 the full control effect; nearly all actives have a fitted effect of over 75% in size
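Readings reflect AlphaScreen signal from monomethyl-H3K9 antibody detection. HMT at 20 nM; substrate b-H3K9 500 nM; cofactor SAM 20 uM; 2 h RT reaction; compounds tested as titrations in qHTS with 15 min preincubation.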
* = called active by the depositor; ? = inconclusive; . = not tested or not shown; ! = not active in a repeat; [ ] = remark or other dose. The call rests on the fitted dose curve; in most records, active means well fitted curve in the direction sought with a large enough effect; inconclusive means small, poorly fitted or top-dose-only effect, or another doubt; inactive means no such curve, though single readings can be large; an effect the other way counts as inactive or inconclusive. Potency means the concentration at half of the fitted maximal effect.

SMILES | JMJD2A Tudor inh | PLK1 PBD inh | VDR inhibitor | HP1b chromo inh | BAZ2B block | G9a block
CCN(CC)C(=O)N1CCN(C)CC1 | 56µM* | -6% | -12% | -19% | ? | 14µM*!
O=C(CNC(=O)c1ccccc1)OCCCOC(=O)CNC(=O)c1ccccc1 | 10% | 2% | -6% | 25% | -24% | ?
O=C(c1ccco1)N1CCN(Cc2cccc3ccccc23)CC1 | 22µM* | -11% | 2% | 22µM* | 20µM* | 14µM*
CC(/C=N/NC(=O)c1sc(N)nc1C)=C\c1ccccc1 | -13% | 0% | 10% | 48% | . | 4%
C#CCOCCOCCOCCNc1nc(N2CCN(C(=O)Cn3cc(CCO)nn3)CC2)nc(N2CCN(C(=O)[C@H](Cc3ccc(O)cc3)n3cc(CCO)nn3)CC2)n1 | -13% | -3% | -18% | 39% | . | .
c1ccc(-c2cc3ccccc3cn2)cc1 | 42% | 3% | -12% | 95% | . | .
CCOC(=O)C1CCN(Cc2cn3c(-c4ccc(OC)cc4)nnc3s2)CC1 | -24% | . | 1% | 3%[57 µM] | ? | 13µM*
CN(C)CCNCc1ccc(OC2CCCC2)cc1 | -11% | -2% | -1% | 29% | -29% | 79µM*
O=C(Cc1csc(NC(=O)Nc2cccc(Cl)c2)n1)NCc1cccnc1 | -24% | -5% | -19% | 23% | ? | 35µM*
Nc1ccc(N(CCO)CCO)cc1 | 8.9µM* | ? | ? | ? | 50µM* | 11µM*
COc1ccc(C2=NCCn3cccc32)c(OC)c1 | -6% | 0% | -18% | 6% | 4% | 2%
COc1ccc(C(=O)N(Cc2ccccc2)Cc2ccccc2)c(O)c1 | -12% | . | . | . | . | .
COC(=O)Nc1ccc(=O)n(Cc2c(Cl)cccc2Cl)c1 | -12% | -10% | -9% | 10% | -24% | 71µM*
C#CCOc1c(Cl)cc(/C=C2/C(=O)ON=C2C)cc1OC | -3% | 4.7µM* | ? | 1% | -3% | 40µM*
CC1(CC(=O)Nc2ccccc2)NC(=S)N(c2ccccc2)N1 (stereo unspecified) | 5.6µM* | 27µM* | -7% | -7% | ? | ?
S=C(NCCc1ccccc1)NCc1cccs1 | -9% | -15% | 13% | 13% | 17% | 25%[59 µM]
CCN1/C(=C2\C(=O)N(C)C(=S)N2C)C=Cc2cc(OC)ccc21 | ? | -10% | 1% | ? | 56µM* | 7.9µM*
COc1cc(OC)c(-c2nn3c(-c4n[nH]c5c4CCC5)nnc3s2)cc1OC | -22%[57.1 µM] | . | -5% | 13%[57 µM] | . | .
S=c1[nH]nc(-c2cccnc2)n1/N=C/c1ccc(Br)s1 | 5.6µM* | ? | -15% | 56% | -36% | ?
CN1CCN(/N=C/c2nc(-c3ccccc3Cl)n3ccccc23)CC1 | -31% | -6% | 15% | -11% | -9% | 28µM*
O=C(CCN1C(=O)C2C3C=CC(C3)C2C1=O)NCCc1ccccc1 (stereo unspecified) | -14%[11.4 µM] | 24µM* | -10% | -5% | -6% | -32%
CN(C)CCn1nnnc1SCC1=C(C(=O)O)N2C(=O)[C@@H](NC(=O)Cc3csc(N)n3)[C@@H]2SC1 | . | . | ? | . | . | 6%[21.5 µM]
COc1ccc(NC(=O)CC2Nc3cccc4cccc(c34)NC2=O)cc1 (stereo unspecified) | ? | -10% | -16% | 14% | ? | 25µM*!
Cc1ccc2cc(CN(Cc3ccco3)C(=S)NCC3CCCO3)c(=O)[nH]c2c1 (stereo unspecified) | -29% | -12% | -8% | 8% | -31% | -46%
CC(/C=N/NC(=S)Nc1cccc(S(=O)(=O)N(C)C)c1)c1ccccc1 (stereo unspecified) | 20µM* | ? | -25% | 13% | -6% | 8.9µM*
SMILES | JMJD2A Tudor inh | PLK1 PBD inh | VDR inhibitor | HP1b chromo inh | BAZ2B block | G9a block
CCN(CC(=O)Nc1c(F)cccc1F)C(=O)C1CC1C (stereo unspecified) | -9% | 2% | 0% | 24% | -4% | 10%
CCOc1c(Cl)cc(CNCc2ccccn2)cc1OC | -25% | 1% | -14% | 61% | 56µM* | 40µM*
CN(/C=C/c1c([N+](=O)[O-])c(=O)n(C)c(=O)n1C)c1ccccc1 | -33% | -17% | 17% | 8% | -11% | 5%
Cc1cc(C)n(C(=O)CSc2nnc(SCC(=O)n3nc(C)cc3C)s2)n1 | -26% | -2% | 15% | 25% | 22% | 79µM*
CN1CCN(CCCNC(=O)c2ccc(/C=C3/Sc4ccccc4N(Cc4cccc(Cl)c4)C3=O)cc2)CC1 | ? | 5% | 11% | -14% | ? | 40µM*
C#CCOCCOCCOCCNc1nc(N2CCOCC2)nc(N2CCN(C(=O)[C@H](CC(N)=O)n3cc([C@@H](N)C(C)C)nn3)CC2)n1 | -2% | 3% | 6% | 38% | . | .
Cc1ccc(S(=O)(=O)N2CCOCC2)cc1NC(=O)CSc1nnc(C2CC2)n1C1CC1 | -17% | -3% | 18% | 28% | 1% | -1%[12.7 µM]
CCOc1ccc(CC(=N)C2=C(O)CC(C)(C)CC2=O)cc1OCC | 9% | -1% | -24% | 34% | 6% | 13%[59 µM]
Brc1ccc(CN2CCN(c3ccccc3)CC2)o1 | 3.2µM* | 7% | 6% | ? | 56µM* | ?
Cc1cccc(NC(=O)c2sc3ncnc(N(C)C4CCCCC4)c3c2C)c1C | -18% | . | 8% | 39% | -1% | 3%[59 µM]
CN(C)S(=O)(=O)c1ccc(N2CCCC2)c(C(=O)Nc2ccc(F)cc2F)c1 | -11% | 1% | -3% | 13% | 8% | 11µM*
Cc1ccc2nc(N(CCCN(C)C)C(=O)c3ccc4c(c3)CCCC4)sc2c1 | ? | -4% | -14% | ? | ? | ?
Nc1ccc(C#Cc2ccccc2)cc1 | -6% | -1% | 7% | 6% | -5% | 38%[59 µM]
CC(C)NC(=O)Nc1cccc2c1O[C@H](CN(C)S(=O)(=O)c1ccc(F)cc1)[C@@H](C)CN([C@H](C)CO)C2=O | ? | 19µM* | ? | 5% | . | .
Cc1ccc(NC(=S)c2nc3ccccc3[nH]2)cc1 | ? | -8% | -21% | ? | 10µM* | 54%[0.501 µM]
CC(=O)c1ccc(C(=O)N(CCN(C)C)c2nc3c(Cl)cccc3s2)cc1 | -20% | -12% | 5% | 20% | . | ?
C=CC1=C(C)C2=Cc3c(C=C)c(C)c4[n]3[Sn+2][n]3c(c(C)c(CCC(=O)O)c3=CC3=NC(=C4)C(C)=C3CCC(=O)O)=CC1=N2 | . | . | 35µM* | . | . | .
